These results are taken from PubChem BioAssay AID1851 (National Center for Advancing Translational Sciences (NCATS), 2009).

A word on the AC50: it is the concentration at which the activity in the assay is half-maximal.

Several values for one entry are separate records, joined by “and”; a condition that tells them apart may be missing. Identical values can stand only once. About 4,000 (25%) of roughly 16,000 compounds were called active. Not shown: some 26% with an inconclusive outcome. A selection follows. Unmarked numbers belong to inactive results. The call rests on the fitted dose curve; in most records, active means well fitted curve in the direction sought with a large enough effect; inconclusive means small, poorly fitted or top-dose-only effect, or effect the other way; inactive means no such curve, though single readings can be large or run the other way.
On the % scale 0 is the no-effect control and ±100 the full control effect.

The target of the assay is Cytochrome P450 2C9 (Homo sapiens) (UniProt P11712). As to the kind of experiment: Cytochrome panel assay with activity outcomes. To be noted: recombinant CYP, pro-luciferin dealkylation, luminescence, p450-cyp2c9; series mostly up to 57.1 µM; activity, negative = inhibition: at the top concentration.
Chain of Cytochrome P450 2C9 (Homo sapiens) (P11712 whole entry, looked up): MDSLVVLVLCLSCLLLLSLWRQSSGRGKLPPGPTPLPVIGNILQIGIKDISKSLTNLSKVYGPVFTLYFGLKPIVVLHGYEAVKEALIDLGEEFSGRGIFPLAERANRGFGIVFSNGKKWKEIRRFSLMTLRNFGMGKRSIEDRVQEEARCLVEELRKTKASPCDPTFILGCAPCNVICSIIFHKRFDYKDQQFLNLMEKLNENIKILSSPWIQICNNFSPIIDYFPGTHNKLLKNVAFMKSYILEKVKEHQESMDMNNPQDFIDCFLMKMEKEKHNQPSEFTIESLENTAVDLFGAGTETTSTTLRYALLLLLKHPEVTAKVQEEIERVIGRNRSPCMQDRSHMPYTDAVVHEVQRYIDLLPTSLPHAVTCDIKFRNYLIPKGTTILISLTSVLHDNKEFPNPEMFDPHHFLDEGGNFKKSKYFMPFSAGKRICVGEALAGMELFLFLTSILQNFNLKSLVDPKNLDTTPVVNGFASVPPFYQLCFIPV
Take `C[C@]12CC[C@H]3c4ccc(O)cc4CC[C@@H]3[C@H]1CC[C@@H]2OC(=O)CCc1ccccc1`: the activity, negative = inhibition was -8.07% [at 11.4 µM].

For the compound `Oc1ccc(CCNCc2cc3c(cc2Br)OCO3)cc1`, the activity, negative = inhibition is -10.6% [at 11.4 µM].

Take `CC(=O)O[C@@H]1CN2CCC1CC2`: the “activity, negative = inhibition” value was 23.8%.

`O=[N+]([O-])O[C@H]1CO[C@H]2[C@H]1OC[C@@H]2O[N+](=O)[O-]`: the “activity, negative = inhibition” value is 28.9% [at 25.6 µM].

For `c1ccc2c(c1)-c1ccccc1C2N1CC2CCC(CC2)C1`, the “activity, negative = inhibition” value is -14.3% [at 11.4 µM].

For the compound `O=c1[nH]cnc2[nH]cc(CN3CCCCC3)c12`, the activity, negative = inhibition is -6.24% [at 11.4 µM].

As to `O=P(O)(O)c1ccccc1` (tested in a mixture with another compound), the “activity, negative = inhibition” value is 0.15% [at 11.4 µM].

As to `CCCN1CCC[C@@H]2Cc3[nH]ncc3C[C@H]21`, the activity, negative = inhibition result was “inactive”.

`N#C/C(=C\c1ccc(O)c(O)c1)C(N)=S`: the “activity, negative = inhibition” value was -22.3%.

Regarding `CC[C@H]1C(=O)OC[C@H]1Cc1cncn1C`, the activity, negative = inhibition is -29.2% [at 11.4 µM].

With `Cn1cccc1CNCCc1ccccc1`, the “activity, negative = inhibition” value was -5.62%.

For `c1cncc(CNCCN2CCNCC2)c1`, the activity, negative = inhibition was -12% [at 11.4 µM].

In the case of `CCCc1cc2c(n1CCO)C(C)C1CN(C(=O)c3ccccc3)C(C)(C(=O)OC)C21` (centres undefined), the AC50 is 12.6 µM (active).

On to `O=C(Oc1ccc(S(=O)(=O)F)cc1F)c1ccccc1Cl`, for which the activity, negative = inhibition was -12.2% [at 11.4 µM].

For the compound `O=[As](O)(O)c1ccc(N=Nc2ccc(O)cc2)cc1`, the activity, negative = inhibition is -6.31% [at 11.4 µM].

As to `O=C1N[C@@]2(CN3CCC2CC3)C(=O)N1CN(Cc1ccccc1)c1ccccc1`, the “activity, negative = inhibition” value was -7.38% [at 11.4 µM].

Turning to `CCNC(=S)NC1CC2CCCC(C1)N2Cc1ccco1` (centres undefined), the “activity, negative = inhibition” value is -3.86%.

As for `C[C@H](CC(C#N)(c1ccccc1)c1ccccc1)N1CCCCC1`, the activity, negative = inhibition was 6.88% [at 11.4 µM].

`O=C(Oc1ccc([N+](=O)[O-])cc1)N1CCC(N2CCCCC2)CC1`: the “activity, negative = inhibition” value is 10.1%.

`O=C(Oc1ccccc1)N1CCC2(CC1)CN(Cc1ccncc1)C2`: the half-maximal activity concentration (AC50) is 3.16 µM (active).

Take `CC[C@@H]1[C@@H]2C[C@H]3[C@H]4N(C)c5ccccc5[C@@]45C[C@@H]([C@@H]2[C@@H]5O)N3[C@H]1O`: the “activity, negative = inhibition” value is -8.54% [at 25.6 µM].

Turning to `CC1(C)N=C(N)N=C(N)N1c1cccc(C(=O)Nc2ccc(S(=O)(=O)F)cc2)c1`, the “activity, negative = inhibition” value is 14.9% [at 11.4 µM].

For `NC(=NCCc1ccc(I)cc1)SCCCc1cnc[nH]1`, the “activity, negative = inhibition” value is -14.5%.

For the compound `S=C(Nc1ccc(Cl)cc1)NC1CC2CCCC(C1)N2C1CCCC1` (centres undefined), the “activity, negative = inhibition” value is -23.7%.

On to `C[C@@H]1Cc2cc3c(cc2C(c2ccc(N)cc2)=NN1)OCO3`, for which the concentration at half-maximal activity (AC50) was 25.1 µM (active).

As for `O=C(O)CN1CCN(CC(=O)O)CC(=O)[O][Hg][O]C(=O)C1`, the AC50 was 1.26 µM (active).

In the case of `C[C@@]12CC[C@H](O[C@@H]3O[C@H](CO)[C@@H](O)[C@H](O)[C@@H]3O)C[C@@H]1CC[C@H]1[C@H]2CC[C@@]2(C)[C@@H](C3=CCOC3=O)CC[C@]12O`, the activity, negative = inhibition is 2% [at 11.4 µM].

For `c1ccc2c(c1)[I+]c1ccccc1-2`, the concentration at half-maximal activity (AC50) is 1 µM (active) and 100 nM (active).

With `CC1(C)CCC2=C(O1)c1ccccc1C(=O)C2=O`, the concentration at half-maximal activity (AC50) is 31.6 µM (active).

Consider `O[C@H](CN1CC1)[C@@H](O)CN1CC1`, for which the activity, negative = inhibition was 4% [at 11.4 µM].

As for `COc1ccc2[nH]c3c(c2c1)CCNC3`, the “activity, negative = inhibition” value was -4.54%.

`CCOC(=O)[C@@H]1[C@@H]2c3ccccc3-c3ccccc3[C@H]2C[C@H]1O`: the “activity, negative = inhibition” value was 29.6% [at 11.4 µM].

For the compound `CNCCc1cnc[nH]1`, the activity, negative = inhibition entry is “inactive”.

As for `CC1(C)CCC(C)(C)c2c1ccc(O)c2Cc1c(O)ccc2c1C(C)(C)CCC2(C)C`, the “activity, negative = inhibition” value was -17.2% [at 11.4 µM].

As for `CC(C)[C@@]1(NC(=O)[C@@H]2C[C@H]3c4cccc5[nH]cc(c45)C[C@@H]3N(C)C2)O[C@]2(O)[C@H]3CCCN3C(=O)[C@H](Cc3ccccc3)N2C1=O`, the AC50 was 2.51 µM (active).

Take `CCOc1ccc2c(c1)C(C)=CC(C)(C)N2`: the AC50 is 2 µM (active).

On to `C[N+](C)(C)[C@H](Cc1c[nH]c(=S)[nH]1)C(=O)O`, for which the activity, negative = inhibition is 11.9% [at 11.4 µM].

Regarding `COc1ccc(C[C@H]2c3cc(OC)c(OC)cc3CCN2C)cc1OC`, the activity, negative = inhibition was -18.3% [at 25.6 µM].

Take `Cc1ccc(S(=O)(=O)N[C@@H](CCCCN)C(=O)CCl)cc1`: the “activity, negative = inhibition” value is -3.85%.

For the compound `N[C@H](Cc1ccc(N(CCCl)CCCl)cc1)C(=O)O`, the “activity, negative = inhibition” value was -7.88%.

Regarding `CCCN1CCc2cccc3c2[C@@H]1Cc1ccc(O)c(O)c1-3`, the “activity, negative = inhibition” value was -23.4%.

Turning to `c1csc(CN2CC[C@@]3(CCCNC3)C2)n1`, the “activity, negative = inhibition” value was -14.6%.

As to `Cc1cc(NC(=O)CCC(=O)N2CCC3(CC2)OCCO3)no1`, the “activity, negative = inhibition” value was 14.5%.

As for `C[C@H](N)Cc1c[nH]c2ccc(O)cc12`, the “activity, negative = inhibition” value was 11.8%.

As for `N#Cc1ccc(CN2CCC3(CC2)CCN(C(=O)Oc2ccccc2)CC3)cc1`, the “activity, negative = inhibition” value was 12.8%.

For `CC1=NN(c2ccc(S(=O)(=O)O)cc2C)C(=[OH+])[C@H]1N=Nc1cc(S(=O)(=O)O)ccc1C(=O)O.O.[Cr]`, the “activity, negative = inhibition” value is -5.47% [at 11.4 µM].

`C[C@@]12C(=O)OC(=O)[C@]1(C)[C@H]1CC[C@@H]2O1`: the “activity, negative = inhibition” value was -8.32% [at 25.6 µM].

For the compound `C=Cn1ccnc1P(=S)(c1nccn1C=C)C1CCCCC1`, the AC50 was 11.2 µM (active).

For the compound `COc1cc(C(=O)OC2C[C@H]3CC[C@@H](C2)N3C)ccc1O` (some centres undefined), the “activity, negative = inhibition” value was 7.43% [at 25.6 µM].

On to `COC(=O)[C@@]1(Cc2ccc(F)cc2)[C@H]2c3cc(C(=O)N(C)C)[nH]c3C[C@H]2CN1C(=O)c1ccccc1`, for which the AC50 was 10 µM (active).

Consider `N[C@@H](CP(=O)(O)O)C(=O)O`, for which the activity, negative = inhibition is 6.98% [at 11.4 µM].

Turning to `N#CCCCC[N+]12CN3CN(CN(C3)C1)C2`, the activity, negative = inhibition is 6.4% [at 11.4 µM].

For the compound `CC(C)[C@@]1(NC(=O)[C@@H]2C[C@H]3c4cccc5[nH]cc(c45)C[C@@H]3N(C)C2)O[C@@]2(O)[C@H]3CCCN3C(=O)[C@H](Cc3ccccc3)N2C1=O`, the AC50 is 2.51 µM (active) and 6.31 µM (active).

`NP(N)(=O)NC(=O)c1ccc(F)cc1`: the “activity, negative = inhibition” value was 26.5%.
